Assay outcomes (PubChem BioAssay)
Jurkat NFkB inh: inhibitors of the PMA/ionomycin-induced NF-kB reporter in Jurkat cells; PMA/ionomycin-induced NF-kB luciferase reporter, luminescence; inhibition, % at 4 µM; hit rate 0.53% among 330,000; in the data active = inhibition above about 50%
aSyn UTR inh: 5' untranslated region of α-synuclein, MLPCN primary screen. alpha-synuclein 5'UTR reporter, inhibitor activity. inhibition, % (tested at 7.5 µM). hit rate 0.82% among 300,000. AID 1813; in the data active = inhibition above about 60%;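 also: H4 neuroglioblastoma cells stably carrying SNCA 5'UTR luciferase fusion; 0% = DMSO wells and 100% = positive control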
Mdm2-MdmX inh: human Mdm2/MdmX binding inhibition; AID 485346; inhibition, % at 8 µM; SaOS-2 split-luciferase Mdm2/MdmX complementation, luminescence; hit rate 3% among 330,000;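 active = inhibition of at least 50% at 8 µM in the primary screen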
Target sequence (O15151 whole entry, looked up): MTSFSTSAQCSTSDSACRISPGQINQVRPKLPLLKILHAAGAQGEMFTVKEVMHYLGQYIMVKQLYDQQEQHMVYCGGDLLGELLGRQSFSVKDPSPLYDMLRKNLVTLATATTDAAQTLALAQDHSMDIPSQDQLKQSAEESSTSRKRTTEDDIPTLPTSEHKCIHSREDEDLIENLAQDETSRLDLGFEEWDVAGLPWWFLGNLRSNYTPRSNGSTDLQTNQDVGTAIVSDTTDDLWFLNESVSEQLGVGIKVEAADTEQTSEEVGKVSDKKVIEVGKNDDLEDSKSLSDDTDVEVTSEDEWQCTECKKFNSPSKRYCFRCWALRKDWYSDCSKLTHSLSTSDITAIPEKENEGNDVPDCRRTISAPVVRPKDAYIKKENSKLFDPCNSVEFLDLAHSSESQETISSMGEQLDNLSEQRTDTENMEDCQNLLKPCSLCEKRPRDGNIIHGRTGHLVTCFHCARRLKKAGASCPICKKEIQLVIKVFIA
Target sequence (Q00987 whole entry, looked up): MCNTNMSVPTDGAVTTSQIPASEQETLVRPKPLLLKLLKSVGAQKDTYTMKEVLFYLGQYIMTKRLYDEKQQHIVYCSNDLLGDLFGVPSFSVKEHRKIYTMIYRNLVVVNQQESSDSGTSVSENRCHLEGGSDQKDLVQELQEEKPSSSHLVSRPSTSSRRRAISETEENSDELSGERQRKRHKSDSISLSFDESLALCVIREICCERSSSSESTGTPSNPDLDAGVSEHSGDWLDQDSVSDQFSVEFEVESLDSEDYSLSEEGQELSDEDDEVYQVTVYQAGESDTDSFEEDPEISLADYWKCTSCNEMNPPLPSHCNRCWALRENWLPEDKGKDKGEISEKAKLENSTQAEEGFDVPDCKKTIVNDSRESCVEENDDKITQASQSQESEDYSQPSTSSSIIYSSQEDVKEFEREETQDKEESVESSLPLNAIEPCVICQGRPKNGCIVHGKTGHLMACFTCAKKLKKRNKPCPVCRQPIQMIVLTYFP
Gli-Sufu block: Gli-Sufu pathway antagonism; Sufu-KO-LIGHT fibroblasts, Gli luciferase reporter luminescence; inhibition, % at 5 µM; hit rate 0.74% among 340,000;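 active = inhibition above about 55%, limit read from the data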;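 also: 0% = DMSO-treated cells and 100% = wells with medium but no cells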
697 NFkB inh: inhibitors of the PMA/ionomycin-induced NF-kB reporter in 697 B cells | hit rate 0.33% among 330,000 | AID 435022 | inhibition, % at 4 µM | 697 B-cell NF-kB luciferase reporter, 16 h; in the data active = inhibition above about 35%
CSC inhib: blocks cancer stem cells | inhibition, % at 7.5 µM | hit rate 1.1% among 300,000 | AID 2717 | cancer stem cell-like cells viability, luminescence; in the data active = inhibition above about 75%; tested in HMLE shEcad cells
Mdm2 MdmX conf: confirmation of human Mdm2/MdmX interaction inhibitors. shares compounds with Mdm2-MdmX inh. Mdm2-MdmX binding, luminescent assay. inhibition, % at 8 µM. hit rate 55% among 10,000. AID 489028; in the data active = inhibition above about 40%
Full FLuc ctr: inhibits full-length luciferase, flagging false Mdm2/MdmX hits; SaOS-2 full-length luciferase counterscreen, luminescence; inhibition, % at 8 µM; AID 504607; hit rate 77% among 6,200; shares compounds with Mdm2-MdmX inh;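 active = mean inhibition at 8 µM reaching about 37%, which flags the compound as non-specific, limit read from the data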;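 also: p53-null SaOS-2 cells with luciferase driven by a doxycycline-inducible promoter; compound on cells about two nights before reading with doxycycline added after day one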
Gli antag conf: Gli-SUFU antagonism confirmation, single concentration. shares compounds with Gli-Sufu block. Sufu-KO-LIGHT cells, Gli luciferase reporter, luminescence. inhibition, % at 5 µM. hit rate 40% among 2,500;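 active = mean inhibition at 5 µM reaching about 45%, limit read from the data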;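 also: plate controls were DMSO-treated cells for no effect and wells lacking cells for full effect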
SufuKO cytotox: cytotoxicity counter-screen for Gli-SUFU antagonists; shares compounds with Gli-Sufu block; Sufu-KO-LIGHT cells cytotoxicity, ATP luminescence; cytotoxicity, % at 5 µM; hit rate 32% among 2,500; AID 651994;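 active = mean cytotoxicity at 5 µM above about 25%, limit read from the data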;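 also: cells exposed to compound overnight for roughly 16 to 18 hours; plate controls were DMSO wells with cells for no effect and medium without cells for full effect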
Wnt3a cs: counter-screen for Gli-SUFU antagonists: Wnt3a reporter inhibition | Wnt-LIGHT cells, Wnt3a-driven luciferase reporter, luminescence | hit rate 20% among 2,500 | inhibition, % at 6.25 µM | shares compounds with Gli-Sufu block | AID 651995;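 active = mean inhibition above about 25%, limit read from the data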
Numbers without * were called inactive; ! = a repeat was not active. Sampled rows, rich in hits. Any-hit rate of the full collection: about 4.5%.

Results for Cc1cc(NCCCO)n2nc(-c3cccs3)cc2n1 ?
Jurkat NFkB inh: 2; aSyn UTR inh: 3; Mdm2-MdmX inh: 15; Gli-Sufu block: -1; 697 NFkB inh: 15; CSC inhib: -7

How did CCn1c(/C=C/N(C)c2ccccc2)[n+](CC)c2ccc(Cl)cc21 do in these assays?
Jurkat NFkB inh: 37; aSyn UTR inh: 1; Mdm2-MdmX inh: 58*; Gli-Sufu block: 85*; 697 NFkB inh: -20; CSC inhib: 6; Mdm2 MdmX conf: 43*; Full FLuc ctr: 64*; Gli antag conf: 89*; SufuKO cytotox: 36*; Wnt3a cs: 42*

How did CCN(Cc1ccccc1)C(=O)c1[nH]c2ccc(OC)cc2c1C do in these assays?
Jurkat NFkB inh: -19; aSyn UTR inh: -21; Mdm2-MdmX inh: -16; Gli-Sufu block: 9; 697 NFkB inh: 6

Results for O=C(Cc1cccc2ccccc12)N1CCCc2ccccc21 ?
Jurkat NFkB inh: -5; aSyn UTR inh: 36; Mdm2-MdmX inh: 3; Gli-Sufu block: 1; 697 NFkB inh: 11; CSC inhib: 16

What do the screens show for `O=c1c2ccccc2cnn1CCOc1ccccc1`?
Jurkat NFkB inh: -28; aSyn UTR inh: 72*; Mdm2-MdmX inh: 60*; Gli-Sufu block: 59*; 697 NFkB inh: -163; CSC inhib: 20; Mdm2 MdmX conf: 69*; Full FLuc ctr: 65*; Gli antag conf: 38; SufuKO cytotox: 18; Wnt3a cs: 95*

How did COc1ccc(NC(=O)CCl)cn1 do in these assays?
Jurkat NFkB inh: -5; aSyn UTR inh: -60; Mdm2-MdmX inh: -15; 697 NFkB inh: 5; CSC inhib: 0

Results for CC1CCC(C(C)C)C(OC(=O)Cn2c(-c3ccc(Br)cc3)[n+](C)c3ccccc32)C1 (centres undefined) ?
Jurkat NFkB inh: 30; aSyn UTR inh: 7; Mdm2-MdmX inh: 100*; Gli-Sufu block: 70*!; 697 NFkB inh: -61; CSC inhib: 3; Mdm2 MdmX conf: 95*; Full FLuc ctr: 57*; Gli antag conf: 70*; SufuKO cytotox: 41*; Wnt3a cs: -27

Results for O=[N+]([O-])c1ccc2ncnc(N3CCN(Cc4ccc5c(c4)OCO5)CC3)c2c1 ?
Jurkat NFkB inh: 41; aSyn UTR inh: -26; Mdm2-MdmX inh: 74*; Gli-Sufu block: 68*; 697 NFkB inh: -39; CSC inhib: -13; Mdm2 MdmX conf: 65*; Full FLuc ctr: 24; Gli antag conf: 36; SufuKO cytotox: 26*; Wnt3a cs: -16

How did CCC(=O)Nc1cccc(-c2cnc3ccccc3n2)c1 do in these assays?
Jurkat NFkB inh: -34; aSyn UTR inh: -122; Mdm2-MdmX inh: -18; Gli-Sufu block: -64; 697 NFkB inh: -67; CSC inhib: -16

What do the screens show for `O=c1cnc2cc([N+](=O)[O-])ccc2[nH]1`?
Jurkat NFkB inh: 8; aSyn UTR inh: 12; Mdm2-MdmX inh: 7; Gli-Sufu block: -9; 697 NFkB inh: 1; CSC inhib: -11

What do the screens show for `CCc1ccccc1OCC(=O)Nc1nc(-c2cccnc2)cs1`?
Jurkat NFkB inh: -12; aSyn UTR inh: 70*; Mdm2-MdmX inh: 67*; Gli-Sufu block: -2; 697 NFkB inh: -16; CSC inhib: 40; Mdm2 MdmX conf: 69*; Full FLuc ctr: 36

How did CS(=O)(=O)c1ccc(C(=O)OCC(=O)NC(=O)C2CCCCC2)cc1[N+](=O)[O-] do in these assays?
Jurkat NFkB inh: -3; aSyn UTR inh: -17; Mdm2-MdmX inh: 50*; Gli-Sufu block: 65*; 697 NFkB inh: 3; CSC inhib: 64; Mdm2 MdmX conf: 18; Gli antag conf: 14; SufuKO cytotox: 3; Wnt3a cs: 9

What do the screens show for `Cc1cc(Nc2cccc(F)c2)nc(NCc2ccccc2)n1`?
Jurkat NFkB inh: 24; aSyn UTR inh: 5; Mdm2-MdmX inh: 66*; Gli-Sufu block: 59*; 697 NFkB inh: -9; CSC inhib: 39; Mdm2 MdmX conf: 25; Gli antag conf: 40; SufuKO cytotox: 19; Wnt3a cs: 6

What do the screens show for `CC(C)N(C(=O)COc1ccc(Br)cc1Cl)C(C)C`?
Jurkat NFkB inh: -9; aSyn UTR inh: 2; Mdm2-MdmX inh: -21; Gli-Sufu block: -4; 697 NFkB inh: 16; CSC inhib: -15

What do the screens show for `CCOc1ccc(N(CC(=O)Nc2ccccc2OC)S(=O)(=O)c2ccccc2)cc1`?
Jurkat NFkB inh: 50; aSyn UTR inh: 123*; Mdm2-MdmX inh: 58*; Gli-Sufu block: 54; 697 NFkB inh: -9; CSC inhib: 70; Mdm2 MdmX conf: 63*; Full FLuc ctr: 79*; Gli antag conf: 47*; SufuKO cytotox: 60*; Wnt3a cs: -30

What do the screens show for `O=C(Nc1cccc(-c2nc3cccnc3s2)c1)c1ccco1`?
Jurkat NFkB inh: -16; aSyn UTR inh: -51; Mdm2-MdmX inh: -37; Gli-Sufu block: -18; 697 NFkB inh: -72; CSC inhib: 16

How did O=C(CSc1nc2cc(Cl)ccc2o1)c1cccs1 do in these assays?
Jurkat NFkB inh: 4; aSyn UTR inh: -12; Mdm2-MdmX inh: -6; Gli-Sufu block: 2; 697 NFkB inh: -22; CSC inhib: 11

Results for O=C(N/N=C\c1c(O)ccc2ccccc12)c1ccc(Cn2cccn2)o1 ?
Jurkat NFkB inh: 40; aSyn UTR inh: 92*; Mdm2-MdmX inh: 75*; Gli-Sufu block: 58*; 697 NFkB inh: 9; CSC inhib: 30; Mdm2 MdmX conf: 74*; Full FLuc ctr: 25; Gli antag conf: 69*; SufuKO cytotox: 26*; Wnt3a cs: 59*

What do the screens show for `CCN(CC)S(=O)(=O)c1ccc(N2CCOCC2)c(NC(=O)c2ccc(F)cc2)c1`?
Jurkat NFkB inh: -8; aSyn UTR inh: 15; Mdm2-MdmX inh: 6; Gli-Sufu block: -3; 697 NFkB inh: 17; CSC inhib: 7
